Consider 9 molecules from ChEMBL document CHEMBL2218924, “A broad activity screen in support of a chemogenomic map for kinase signalling research and drug discovery” (Biochem J, 2013).

Experiment [1] has as its target ALK tyrosine kinase receptor (Homo sapiens) (UniProt Q9UM73). To be noted: at 10 µM.
Experiment [2] addresses T1, AMP-activated protein kinase (AMPK) alpha-1/beta-1/gamma-1 (Homo sapiens) (UniProt P54619+Q9Y478+Q13131). Conditions: at 1 µM.
The target in experiment [3] is T1, AMP-activated protein kinase (AMPK) alpha-1/beta-1/gamma-1 (Homo sapiens). To be noted: at 10 µM.
Experiment [4] deals with T2, AMP-activated protein kinase, AMPK (Homo sapiens) (UniProt P54646+O43741+P54619+Q9UGJ0+Q9Y478+Q13131+Q9UGI9). To be noted: at 1 µM.
Experiment [5] concerns the target T2, AMP-activated protein kinase, AMPK (Homo sapiens). Conditions: at 10 µM.
Experiment [6] deals with T3, NUAK family SNF1-like kinase 1 (Homo sapiens) (UniProt O60285).
T3 sequence (whole entry): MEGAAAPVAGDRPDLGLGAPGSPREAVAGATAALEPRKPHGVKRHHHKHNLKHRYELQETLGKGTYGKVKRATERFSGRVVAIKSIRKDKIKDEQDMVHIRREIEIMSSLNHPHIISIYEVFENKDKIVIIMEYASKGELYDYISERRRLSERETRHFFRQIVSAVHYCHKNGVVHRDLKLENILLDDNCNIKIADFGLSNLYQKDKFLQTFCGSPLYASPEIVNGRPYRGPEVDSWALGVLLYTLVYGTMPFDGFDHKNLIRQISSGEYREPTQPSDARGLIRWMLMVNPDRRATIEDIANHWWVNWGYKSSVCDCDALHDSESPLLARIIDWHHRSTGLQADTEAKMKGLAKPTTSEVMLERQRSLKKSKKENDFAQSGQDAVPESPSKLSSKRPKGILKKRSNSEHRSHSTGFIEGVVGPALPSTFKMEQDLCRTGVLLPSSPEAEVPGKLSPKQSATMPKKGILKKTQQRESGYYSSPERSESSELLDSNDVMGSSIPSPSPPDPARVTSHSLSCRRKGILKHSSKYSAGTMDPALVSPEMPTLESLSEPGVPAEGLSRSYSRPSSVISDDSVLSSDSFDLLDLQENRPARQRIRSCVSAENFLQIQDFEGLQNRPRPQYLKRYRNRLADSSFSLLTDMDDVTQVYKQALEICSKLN
Conditions: at 1 µM.

For experiment [7], the target named is T3, NUAK family SNF1-like kinase 1 (Homo sapiens). To be noted: at 10 µM.
For experiment [8], the target named is T4, Mitogen-activated protein kinase kinase kinase 5 (Homo sapiens) (UniProt Q99683).
T4 sequence (whole entry): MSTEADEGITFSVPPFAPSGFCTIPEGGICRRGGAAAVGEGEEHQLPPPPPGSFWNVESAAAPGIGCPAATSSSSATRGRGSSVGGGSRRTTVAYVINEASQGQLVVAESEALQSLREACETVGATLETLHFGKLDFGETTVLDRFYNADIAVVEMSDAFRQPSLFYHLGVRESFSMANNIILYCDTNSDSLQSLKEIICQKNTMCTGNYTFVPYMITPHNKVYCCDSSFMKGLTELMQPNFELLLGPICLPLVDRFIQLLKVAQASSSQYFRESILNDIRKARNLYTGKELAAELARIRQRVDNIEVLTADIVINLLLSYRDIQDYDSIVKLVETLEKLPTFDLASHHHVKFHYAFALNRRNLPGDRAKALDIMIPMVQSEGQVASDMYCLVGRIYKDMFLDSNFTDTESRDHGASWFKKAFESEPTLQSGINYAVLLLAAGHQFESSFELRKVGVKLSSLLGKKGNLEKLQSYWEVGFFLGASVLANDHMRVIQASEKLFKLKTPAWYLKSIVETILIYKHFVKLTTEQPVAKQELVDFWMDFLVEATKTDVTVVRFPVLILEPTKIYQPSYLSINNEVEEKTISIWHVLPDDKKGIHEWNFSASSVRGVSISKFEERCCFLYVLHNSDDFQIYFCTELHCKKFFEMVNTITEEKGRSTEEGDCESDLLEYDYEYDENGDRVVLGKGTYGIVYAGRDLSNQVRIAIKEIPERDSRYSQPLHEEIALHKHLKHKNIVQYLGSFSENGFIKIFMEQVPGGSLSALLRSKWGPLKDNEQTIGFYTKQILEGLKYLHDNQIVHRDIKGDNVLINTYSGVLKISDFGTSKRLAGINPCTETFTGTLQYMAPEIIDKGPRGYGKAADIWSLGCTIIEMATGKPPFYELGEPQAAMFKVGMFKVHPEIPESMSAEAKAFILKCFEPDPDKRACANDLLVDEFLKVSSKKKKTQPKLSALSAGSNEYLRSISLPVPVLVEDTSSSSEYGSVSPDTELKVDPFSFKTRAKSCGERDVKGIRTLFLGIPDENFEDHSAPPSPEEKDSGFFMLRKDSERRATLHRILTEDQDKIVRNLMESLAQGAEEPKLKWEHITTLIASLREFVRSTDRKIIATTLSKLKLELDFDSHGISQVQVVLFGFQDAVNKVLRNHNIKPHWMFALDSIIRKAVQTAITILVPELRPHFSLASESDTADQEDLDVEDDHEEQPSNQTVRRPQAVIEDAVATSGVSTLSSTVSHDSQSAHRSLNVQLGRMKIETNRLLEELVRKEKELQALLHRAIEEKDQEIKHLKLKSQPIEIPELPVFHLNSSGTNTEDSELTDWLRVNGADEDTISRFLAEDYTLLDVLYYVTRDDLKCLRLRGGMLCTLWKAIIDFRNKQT
To be noted: at 1 µM.

The target of experiment [9] is Platelet-derived growth factor receptor alpha (Homo sapiens) (UniProt P16234). To be noted: at 1 µM.
Chain of Platelet-derived growth factor receptor alpha (Homo sapiens) (P16234 whole entry): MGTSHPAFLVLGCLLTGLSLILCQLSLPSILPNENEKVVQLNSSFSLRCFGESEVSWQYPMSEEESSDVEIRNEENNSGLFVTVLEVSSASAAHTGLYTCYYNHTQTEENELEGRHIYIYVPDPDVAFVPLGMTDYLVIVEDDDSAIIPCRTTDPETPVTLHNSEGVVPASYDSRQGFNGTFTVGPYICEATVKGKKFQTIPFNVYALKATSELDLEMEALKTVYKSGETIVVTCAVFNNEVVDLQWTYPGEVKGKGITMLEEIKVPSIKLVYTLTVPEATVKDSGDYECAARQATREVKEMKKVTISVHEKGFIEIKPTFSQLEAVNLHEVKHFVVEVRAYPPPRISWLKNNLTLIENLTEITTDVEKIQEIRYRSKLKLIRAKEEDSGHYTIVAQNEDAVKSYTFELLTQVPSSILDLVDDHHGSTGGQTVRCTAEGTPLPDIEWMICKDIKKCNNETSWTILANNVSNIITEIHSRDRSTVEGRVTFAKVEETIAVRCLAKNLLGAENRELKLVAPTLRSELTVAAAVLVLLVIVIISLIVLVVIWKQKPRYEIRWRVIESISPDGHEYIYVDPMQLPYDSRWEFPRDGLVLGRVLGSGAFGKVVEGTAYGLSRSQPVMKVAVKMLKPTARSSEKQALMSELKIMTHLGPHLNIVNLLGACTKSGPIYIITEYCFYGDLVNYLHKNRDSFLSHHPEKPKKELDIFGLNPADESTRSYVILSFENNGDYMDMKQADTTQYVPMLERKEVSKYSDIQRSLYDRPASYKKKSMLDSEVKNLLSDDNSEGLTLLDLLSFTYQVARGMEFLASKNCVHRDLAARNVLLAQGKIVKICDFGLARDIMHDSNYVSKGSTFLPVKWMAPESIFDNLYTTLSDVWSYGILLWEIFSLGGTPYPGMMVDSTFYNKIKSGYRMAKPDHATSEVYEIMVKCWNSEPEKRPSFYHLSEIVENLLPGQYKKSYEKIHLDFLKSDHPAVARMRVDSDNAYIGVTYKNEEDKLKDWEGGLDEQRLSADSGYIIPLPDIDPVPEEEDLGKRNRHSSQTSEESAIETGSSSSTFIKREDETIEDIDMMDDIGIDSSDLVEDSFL
The target is the same in experiment [10]. Conditions: at 10 µM.
Experiment [11] concerns the target Platelet-derived growth factor receptor beta (Homo sapiens) (UniProt P09619). To be noted: at 1 µM.
Experiment [12] shares this target. Conditions: at 10 µM.
For experiment [13], the target named is cAMP-dependent protein kinase catalytic subunit alpha (Homo sapiens) (UniProt P17612). Conditions: at 1 µM.
Experiment [14] shares this target. Conditions: at 10 µM.
The target in experiment [15] is RAC-gamma serine/threonine-protein kinase (Homo sapiens) (UniProt Q9Y243). Conditions: at 1 µM.
Chain of RAC-gamma serine/threonine-protein kinase (Homo sapiens) (Q9Y243 whole entry): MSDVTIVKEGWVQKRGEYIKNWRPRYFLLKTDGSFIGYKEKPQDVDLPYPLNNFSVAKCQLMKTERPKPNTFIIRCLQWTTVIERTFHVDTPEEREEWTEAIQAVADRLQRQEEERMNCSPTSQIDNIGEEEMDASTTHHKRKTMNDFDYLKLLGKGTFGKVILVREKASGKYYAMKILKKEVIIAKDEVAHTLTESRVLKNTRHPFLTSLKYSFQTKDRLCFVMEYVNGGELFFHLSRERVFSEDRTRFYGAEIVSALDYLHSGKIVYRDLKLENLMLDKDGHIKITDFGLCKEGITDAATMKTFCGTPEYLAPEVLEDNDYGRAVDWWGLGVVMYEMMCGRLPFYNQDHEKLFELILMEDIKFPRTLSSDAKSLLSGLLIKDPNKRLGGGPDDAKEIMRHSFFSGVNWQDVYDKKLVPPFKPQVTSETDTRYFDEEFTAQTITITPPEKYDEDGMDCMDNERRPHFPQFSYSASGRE
For experiment [16] the target is unchanged. Conditions: at 10 µM.
The target in experiment [17] is T5, 3-phosphoinositide-dependent protein kinase 1 (Homo sapiens) (UniProt O15530).
T5 sequence (whole entry): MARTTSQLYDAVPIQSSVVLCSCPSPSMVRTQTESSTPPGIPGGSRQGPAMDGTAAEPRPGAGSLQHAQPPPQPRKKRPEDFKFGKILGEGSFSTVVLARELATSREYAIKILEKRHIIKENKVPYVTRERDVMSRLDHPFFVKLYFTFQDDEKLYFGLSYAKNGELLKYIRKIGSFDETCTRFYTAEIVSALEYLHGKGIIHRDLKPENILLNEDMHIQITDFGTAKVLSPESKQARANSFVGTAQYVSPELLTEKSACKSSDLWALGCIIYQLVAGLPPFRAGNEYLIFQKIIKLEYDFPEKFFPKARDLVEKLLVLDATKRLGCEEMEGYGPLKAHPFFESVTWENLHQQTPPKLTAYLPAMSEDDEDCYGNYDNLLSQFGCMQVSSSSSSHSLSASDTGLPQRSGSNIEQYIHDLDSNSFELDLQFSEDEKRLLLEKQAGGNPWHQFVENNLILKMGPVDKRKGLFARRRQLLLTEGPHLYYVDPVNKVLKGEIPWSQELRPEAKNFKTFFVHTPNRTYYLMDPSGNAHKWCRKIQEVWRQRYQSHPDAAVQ
Conditions: at 1 µM.

Experiment [18] has as its target T5, 3-phosphoinositide-dependent protein kinase 1 (Homo sapiens). To be noted: at 10 µM.
Experiment [19] has as its target T6, Activin receptor type-1B (Homo sapiens) (UniProt P36896).
T6 sequence (whole entry): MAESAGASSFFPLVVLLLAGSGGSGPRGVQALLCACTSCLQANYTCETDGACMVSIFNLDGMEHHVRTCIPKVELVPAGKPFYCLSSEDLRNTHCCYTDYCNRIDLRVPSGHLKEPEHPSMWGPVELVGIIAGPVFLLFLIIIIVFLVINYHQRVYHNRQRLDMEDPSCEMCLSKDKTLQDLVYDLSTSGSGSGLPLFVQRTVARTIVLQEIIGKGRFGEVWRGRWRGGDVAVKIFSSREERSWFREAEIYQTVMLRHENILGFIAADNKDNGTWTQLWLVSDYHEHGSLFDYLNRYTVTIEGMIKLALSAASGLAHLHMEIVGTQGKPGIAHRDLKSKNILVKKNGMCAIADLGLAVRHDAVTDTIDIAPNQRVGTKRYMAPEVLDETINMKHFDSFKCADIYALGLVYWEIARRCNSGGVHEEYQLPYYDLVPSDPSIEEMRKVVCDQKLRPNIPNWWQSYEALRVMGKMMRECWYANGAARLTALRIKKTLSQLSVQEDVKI
To be noted: at 10 µM.

The target in experiment [20] is T6, Activin receptor type-1B (Homo sapiens). To be noted: at 1 µM.

Chain of Platelet-derived growth factor receptor beta (Homo sapiens) (P09619 whole entry): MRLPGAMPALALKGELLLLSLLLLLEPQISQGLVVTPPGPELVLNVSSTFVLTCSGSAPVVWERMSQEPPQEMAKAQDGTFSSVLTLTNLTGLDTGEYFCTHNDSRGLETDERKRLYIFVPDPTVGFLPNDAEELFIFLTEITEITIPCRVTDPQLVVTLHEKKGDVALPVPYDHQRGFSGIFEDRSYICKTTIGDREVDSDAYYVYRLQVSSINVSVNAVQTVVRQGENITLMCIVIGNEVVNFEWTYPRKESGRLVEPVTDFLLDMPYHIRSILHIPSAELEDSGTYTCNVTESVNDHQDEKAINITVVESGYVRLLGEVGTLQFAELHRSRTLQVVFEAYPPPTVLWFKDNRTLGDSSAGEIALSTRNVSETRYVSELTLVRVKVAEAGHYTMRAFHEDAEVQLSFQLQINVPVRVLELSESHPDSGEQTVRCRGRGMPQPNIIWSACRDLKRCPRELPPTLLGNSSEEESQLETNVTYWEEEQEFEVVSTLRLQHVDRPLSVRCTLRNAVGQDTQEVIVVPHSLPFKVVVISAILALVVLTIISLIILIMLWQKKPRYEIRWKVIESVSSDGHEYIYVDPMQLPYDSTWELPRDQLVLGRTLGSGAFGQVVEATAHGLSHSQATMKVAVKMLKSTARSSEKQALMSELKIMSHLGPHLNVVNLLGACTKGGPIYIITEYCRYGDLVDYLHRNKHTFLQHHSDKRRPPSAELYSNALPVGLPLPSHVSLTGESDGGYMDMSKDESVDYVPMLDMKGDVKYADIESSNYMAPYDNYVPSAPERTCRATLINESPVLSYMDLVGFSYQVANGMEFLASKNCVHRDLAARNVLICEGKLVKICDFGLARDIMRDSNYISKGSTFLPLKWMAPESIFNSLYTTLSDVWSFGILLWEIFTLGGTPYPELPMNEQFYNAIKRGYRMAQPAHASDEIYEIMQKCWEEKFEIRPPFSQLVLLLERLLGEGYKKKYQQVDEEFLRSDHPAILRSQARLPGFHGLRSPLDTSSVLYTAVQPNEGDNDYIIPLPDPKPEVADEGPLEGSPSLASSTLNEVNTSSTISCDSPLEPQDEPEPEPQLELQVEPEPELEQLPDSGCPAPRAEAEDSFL
Chain of ALK tyrosine kinase receptor (Homo sapiens) (Q9UM73 19-1620 limits assumed): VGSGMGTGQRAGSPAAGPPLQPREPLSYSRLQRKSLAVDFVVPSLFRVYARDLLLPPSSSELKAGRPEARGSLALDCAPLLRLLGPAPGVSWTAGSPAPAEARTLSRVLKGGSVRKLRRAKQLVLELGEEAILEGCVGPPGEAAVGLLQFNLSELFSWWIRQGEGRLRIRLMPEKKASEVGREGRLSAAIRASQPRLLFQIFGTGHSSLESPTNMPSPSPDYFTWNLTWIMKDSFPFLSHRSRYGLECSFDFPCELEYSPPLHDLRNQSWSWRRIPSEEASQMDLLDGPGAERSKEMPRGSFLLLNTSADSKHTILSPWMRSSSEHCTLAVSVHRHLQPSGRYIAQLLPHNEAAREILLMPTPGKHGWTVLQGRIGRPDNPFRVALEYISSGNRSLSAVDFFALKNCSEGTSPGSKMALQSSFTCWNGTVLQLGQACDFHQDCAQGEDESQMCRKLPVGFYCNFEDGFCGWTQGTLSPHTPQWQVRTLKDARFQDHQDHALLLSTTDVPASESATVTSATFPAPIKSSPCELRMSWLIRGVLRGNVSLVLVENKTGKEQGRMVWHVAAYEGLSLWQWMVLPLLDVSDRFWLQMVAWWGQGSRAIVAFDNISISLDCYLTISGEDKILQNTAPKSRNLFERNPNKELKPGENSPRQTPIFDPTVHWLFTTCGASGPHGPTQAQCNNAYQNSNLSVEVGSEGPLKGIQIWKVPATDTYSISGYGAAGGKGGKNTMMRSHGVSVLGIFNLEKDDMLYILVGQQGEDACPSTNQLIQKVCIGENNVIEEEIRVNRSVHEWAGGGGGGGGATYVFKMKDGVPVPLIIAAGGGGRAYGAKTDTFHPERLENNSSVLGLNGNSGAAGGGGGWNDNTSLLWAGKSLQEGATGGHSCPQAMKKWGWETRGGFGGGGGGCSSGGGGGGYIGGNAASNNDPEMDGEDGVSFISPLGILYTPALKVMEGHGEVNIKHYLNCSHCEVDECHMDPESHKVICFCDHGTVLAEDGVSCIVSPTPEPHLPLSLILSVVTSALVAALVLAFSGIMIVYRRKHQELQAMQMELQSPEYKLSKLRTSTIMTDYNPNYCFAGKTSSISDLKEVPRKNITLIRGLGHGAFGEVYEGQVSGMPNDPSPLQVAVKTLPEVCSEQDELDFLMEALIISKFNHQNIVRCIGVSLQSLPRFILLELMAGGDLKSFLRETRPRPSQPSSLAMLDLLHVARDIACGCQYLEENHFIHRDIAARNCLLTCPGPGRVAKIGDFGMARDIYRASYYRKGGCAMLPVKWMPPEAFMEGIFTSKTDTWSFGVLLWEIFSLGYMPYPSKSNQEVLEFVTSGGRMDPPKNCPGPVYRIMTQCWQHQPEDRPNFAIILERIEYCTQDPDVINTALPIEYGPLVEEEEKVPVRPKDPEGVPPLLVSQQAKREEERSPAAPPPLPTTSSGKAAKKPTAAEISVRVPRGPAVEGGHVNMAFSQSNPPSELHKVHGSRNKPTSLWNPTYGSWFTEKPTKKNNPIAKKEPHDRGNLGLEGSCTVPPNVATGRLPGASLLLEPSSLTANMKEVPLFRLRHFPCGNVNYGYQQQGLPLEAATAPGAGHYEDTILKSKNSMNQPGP

`O=C1Nc2ccc(Cl)cc2/C1=C/c1cc(Cl)c(O)c(Cl)c1`: the residual activity in experiment [1] is 19%; in [2], 79%; in [3], 40%; in experiment [4] it was 77%; in experiment [5], 40%; in experiment [6], 69%. Besides, the residual activity in experiment [7] was 50%; in experiment [8] it was 93%; in experiment [9], 60%; in experiment [10], 10%; in [11], 75%; in experiment [12] it was 25%. Further, the residual activity in experiment [13] was 68%; in experiment [14], 66%; in experiment [15] it was 96%; in experiment [16], 80%.

Turning to `O=C(Nc1nc2ccccc2n1CCN1CCOCC1)c1cccc([N+](=O)[O-])c1`, the residual activity in experiment [1] came to 75%; in [4], 79%; in [5], 83%; in experiment [7], 66%; in [8], 113%; in experiment [11], 104%. In addition, the residual activity was determined as 81% in experiment [12]; 104% in experiment [17]; 81% in experiment [18]; 80% in [14]; 103% in [15]; 84% in experiment [16].

Regarding `N#C/C(=C\c1ccc(O)c(O)c1)C(=O)NCc1ccccc1`, the residual activity came to 87% in experiment [2]; 53% in experiment [3]; 124% in experiment [4]; 70% in experiment [5]; 100% in experiment [6]; 100% in experiment [7]. The residual activity in [9] was 122%; in [10] it was 100%; in [13], 76%; in [14], 75%; in [16], 83%.

With `O=c1cc(N2CCOCC2)oc2c1ccc1ccccc12`, the residual activity in experiment [19] was determined as 104%; in experiment [2] it was 110%; in [3], 94%; in experiment [4], 105%; in experiment [5], 90%; in experiment [6], 101%. Moreover, the residual activity in [7] was 85%; in experiment [8] it was 88%; in experiment [11], 98%; in [13], 101%; in experiment [14], 104%; in [15], 111%. The residual activity in experiment [16] stood at 102%.

With `Oc1cccc(-c2nc(N3CCOCC3)c3oc4ncccc4c3n2)c1`, the residual activity in experiment [20] came to 148%; in experiment [19], 92%; in experiment [6] it was 98%; in experiment [7], 99%; in experiment [9] it was 127%; in experiment [12], 98%. Also, the residual activity was 95% in experiment [13], 85% in experiment [14], 95% in experiment [15] and 95% in experiment [16].

In the case of `CC(C)(C)c1nc2c3ccc(F)cc3c3c(=O)[nH]ccc3c2[nH]1`, the residual activity in experiment [1] came to 11%; in experiment [2], 33%; in experiment [3] it was 31%; in experiment [4] it was 20%; in [5], 23%; in [6], 8%. The residual activity in experiment [7] was found to be 9%; in experiment [8] it was 81%; in experiment [9], 102%; in experiment [17] it was 3%; in experiment [18] it was 1%; in experiment [15], 60%. Further, the residual activity in experiment [16] is 63%.

With `COc1cc2c(cc1OC)-c1n[nH]c(Nc3cccc(F)c3)c1C2`, the residual activity in experiment [2] stood at 80%; in [3], 65%; in experiment [5], 69%; in experiment [7] it was 68%; in experiment [8] it was 74%; in experiment [9], 2%. Also, the residual activity was found to be 1% in experiment [10]; 11% in experiment [11]; 1% in [12]; 104% in experiment [17]; 106% in [18]; 98% in experiment [14]. The residual activity in experiment [16] turned out to be 109%.

With `CC(C)[C@H](CO)Nc1nc(Nc2cc(N)cc(Cl)c2)c2ncn(C(C)C)c2n1`, the residual activity came out at 122% in experiment [20]; 117% in experiment [19]; 87% in experiment [4]; 50% in [5]; 44% in experiment [6]; 13% in [7]. For the same molecule, the residual activity was determined as 92% in experiment [12], 93% in [13] and 87% in [14].

In the case of `O=C(Nc1ccc(Cl)cc1)c1ccccc1NCc1ccncc1`, the residual activity is 130% in experiment [20]; 72% in experiment [19]; 78% in [3]; 72% in experiment [5]; 39% in [9]; 7% in experiment [10]. In addition, the residual activity in experiment [11] is 46%; in experiment [12], 4%.
